Results published in PubChem BioAssay (NCI).
The panel holds about 83,000 compounds, 20% with a hit somewhere; the sample as a whole holds those more often.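 Cell lines were cultured in 96-well plates, exposed to a single compound concentration, and assessed for percent growth 48 hours later.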 A number with no mark means an inactive call. The source made the active and inactive calls.

The compounds below were run on HT29 colon (assay: NCI-60 one-dose screen, 48 h (100 = growth as untreated, 0 = no growth, -100 = all killed)). Conditions: 10 µM unless noted.
Description: Growth inhibition of the HT29 human tumor cell line is measured as a screen for anti-cancer activity. Cells are grown in 96 well plates and exposed to the test compound for 48 hours. Compounds are tested at a single concentration, which is 10^-5 M for most compounds. The reported endpoint is percent growth (GI% or GIPRCNT), where numbers from 0 - 100% represent growth inhibition, and numbers from -100% - 0 represent cell death. For example, a value of 40 represents 60% growth inhibition. A value of 0 means no net growth occurred over the course of the experiment. A value of -40 indicates 40% of cells at the beginning of the experiment died by the end of the experiment. A value of -100 means all cells are dead at the end of the experiment.
NCI-60 Human Tumor Cell Lines Screen was performed using the standard one-dose NCI protocol, which is described in more detail at https://dtp.cancer.gov/discovery_development/nci-60/default.htm.
Compounds with GIPRCNT values below 10 were considered active. Activity score was based on GIPRCNT using the following formula: […]
Score is 0 for GIPRCNT values of 100 or above, 50 for GIPRCNT values of 0, and 100 for GIPRCNT values of -100.

Row | Compound | growth
1 | N#CC1C(C#N)C(C(=O)c2ccc(Br)cc2)N2c3ccccc3C=CC12 (stereo not given) | 37.4%
2 | C=C1C(=O)O[C@H]2[C@H]1CC/C(CNC(=O)CCc1ccc(OC)cc1)=C\CC[C@@]1(C)O[C@@H]21 | 12.1%
3 | COc1ccc(N2CCN(c3ccc(NC4=C(Cl)C(=O)c5ncccc5C4=O)cc3)CC2)cc1 | 49.9%
4 | CC(C)N1C(=O)/C(=C2\SC(=S)N(C(C)C)C2=O)SC1=S | 96.8%
5 | COC(=O)/C=C1\S/C(=N\NC(=O)c2cc3ccc2/C=C\c2ccc(cc2)/C=C\3)N(c2ccccc2)C1=O | -13.1% (active)
6 | COc1cc(NCCCCCNC(C)(C)C)c2ncccc2c1 | 85.9%
7 | CSc1nc2sc3cccc(Cl)c3n2c(=N)c1C#N | 113%
8 | Cc1ccc(-c2[nH][nH]c(=O)c2-c2nc3ccccc3s2)cc1 | 104%
9 | CCCCCC(=O)Oc1ccc(/C(=C(\C)c2ccccc2)c2ccc(OCCN3CCCCC3)cc2)cc1 | 8.87% (active)
10 | Cc1nc2sccn2c1-c1nc2sccn2c1/C=C1/C(=O)Nc2ccccc21 | 0.756% (active)
11 | Cc1nnc2c(Cc3ccccc3)nc3ccccc3n12 | 105%
12 | O=C(/C=C/c1ccc(F)cc1)c1ccc(NC(=O)N2CCN(c3cc4c(cc3F)c(=O)c(C(=O)O)cn4C3CC3)CC2)cc1 | 98%
13 | COc1ccc(-c2nc(S(=O)(=O)c3ccccc3)c(S(=O)CC(=O)N3CCC(C)CC3)o2)cc1 (stereo not given) | 11%
14 | COc1ccc(/C=C/c2nc(Nc3ccc(S(=O)(=O)Nc4cc(C)on4)cc3)c3ccccc3n2)cc1 | 69.3%
15 | CCCCOc1ccc(/C=N/Nc2cc(C)nc3ccc(Br)cc23)cc1 | -19.4% (active)
16 | N#C/C(=C\c1cccc(C#N)c1)c1ccccc1 | 96.6%
17 | COc1cc(/C=C2\COc3ccc(-c4ccccc4)cc3C2=O)cc(OC)c1 | 60.7%
18 | C#CCNC(=O)[C@]1(C)CC[C@]2(C)CC[C@@H]3C(=CC[C@H]4[C@@]3(C)CC[C@H]3C(C)(C)C(=O)CC[C@]43C)[C@@H]2C1 | 93.1%
19 | COc1cc2nc(-c3ccc(Cl)cc3)cc(OCCCN3CCOCC3)c2cc1OC | 22.3%
20 | Cc1ccc(C(=O)/C(=C/c2ccc([N+](=O)[O-])cc2)SCc2ccc(Cl)cc2)cc1 | -22.7% (active)

Row | Compound | growth
21 | COc1ccc(-c2nc([C@@H](C)Sc3nc(N)cc(N)n3)c(C)s2)cc1OCCN1CCOCC1 | 97.4%
22 | O=C1c2ccccc2CCC12OC2c1cn(-c2ccccc2)nc1-c1ccc(Cl)cc1 (stereo not given) | 102%
23 | COc1cccc(-c2nc3occn3c2-c2ccnc(NCCCNS(=O)(=O)c3ccc(C(F)(F)F)cc3)n2)c1 | 73.5%
24 | COc1cc(F)c(/C=C/c2cc(/C=C/c3cc(OC)c(OC)cc3F)on2)cc1OC | 77.9%
25 | COc1cc(/C=C/c2cc(O)c(C(C)=O)c(O)c2)cc2c1O[C@]1(C)CC[C@@H](O)C(C)(C)[C@H]1C2 | 34.9%
26 | Cc1ccc(C(=O)/C(=C\c2ccc([N+](=O)[O-])cc2)S(=O)Cc2ccc(F)cc2)cc1 (stereo not given) | -49.1% (active)
27 | O=C(Nc1ccccc1)Nc1ccc2cc3ccc(NC(=O)Nc4ccccc4)cc3nc2c1 | 4.81% (active)
28 | CN1CCN(C(=O)[C@]23CCC(C)(C)C[C@H]2C2=CC[C@@H]4[C@@]5(C)C/C(=C/c6cccnc6)C(=O)C(C)(C)[C@@H]5CC[C@@]4(C)[C@]2(C)CC3)CC1 | 33.1%
29 | COC1=CC(=O)c2ccccc2C1=O | 38.9%
30 | COC(=O)C(OC(C)=O)C(OC(C)=O)c1ccc(OC)c(OC)c1 (stereo not given) | 97.2%
31 | NCCCCCCNc1cc(-c2cccc(OC(F)(F)F)c2)nc2ccc(N3CCCC3)cc12 | -2.69% (active)
32 | COc1ccc(/C=C/c2nc(Nc3ccc(Cl)cc3)c3ccccc3n2)cc1 | 48.3%
33 | COc1cc2c(=O)n(CCCN(C)C)c3c4cc5c(cc4ccc3c2cc1OC)OCO5 | 30.5%
34 | COc1cc2cc(CN3CCN(c4nccc(-c5ccc6ccccc6c5)n4)CC3)c(=O)[nH]c2cc1OC | 69%
35 | ClC1=C(Br)C(Br)(Br)C(=C(Br)Br)C1(Br)Br | 82.5%
36 | CCN(CC)CCCC(C)Nc1cc(O)cc2cccnc12 (stereo not given) | 44.4%
37 | Cc1ccc(/C=N/NC(=O)CSc2nc3ccccc3c(=O)n2Cc2ccc(S(N)(=O)=O)cc2)cc1 | 86.3%
38 | C[C@H]1[C@H](C)CC[C@]2(C(=O)NCC#CCN3CCN(C)CC3)CC[C@]3(C)C(=CC[C@@H]4[C@@]5(C)Cc6c([nH]c7ccccc67)C(C)(C)[C@@H]5CC[C@]43C)[C@H]12 | 19.3%
39 | CCCCCCNC(=O)Oc1ccc(/C(=C(\C)c2ccccc2)c2ccc(OCCCN(C)C)cc2)cc1 | 2.7% (active)
40 | CCCCCCOc1ccc(/C=N/Nc2cc(C)nc3ccc(Cl)cc23)cc1 | -42.3% (active)
